# Experimental data published in publication PMC5540273 (PLoS ONE, 2017).
# Columns and labels:
# Details in all cases: concentration: 1 μM, replicates: in singlicate; n = 1
# TSSK3 = system: TSSK3
# TTK = system: TTK
# TXK = system: TXK
# [1] = system: TYK2(JH1domain-catalytic)
# [2] = system: TYK2(JH2domain-pseudokinase)
# TYRO3 = system: TYRO3
# ULK1 = system: ULK1
# ULK2 = system: ULK2
# ULK3 = system: ULK3
# VEGFR2 = system: T1, VEGFR2
# T1 construct: gene KDR
# 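Further: KINOMEscan kinase panel screen.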
smiles,measurement,setting,value
O=C(c1ccc(-c2cc(-c3c[nH]nc3-c3ccccn3)ccn2)cc1)N1CCOCC1 [GW812171],%Inh,TSSK3,0%
same,%Inh,TTK,0%
same,%Inh,TXK,11%
same,%Inh,[1],0%
same,%Inh,[2],21%
same,%Inh,TYRO3,0%
same,%Inh,ULK1,14%
same,%Inh,ULK2,38%
same,%Inh,ULK3,3%
same,%Inh,VEGFR2,0%
Cc1c2ccc(N(C)c3ccnc(Nc4cccc(S(N)(=O)=O)c4)n3)cc2nn1Cc1ccccc1.Cl.Cl [GW787226],%Inh,TSSK3,0%
same,%Inh,TTK,35%
same,%Inh,TXK,17%
same,%Inh,[1],16%
same,%Inh,[2],0%
same,%Inh,TYRO3,0%
same,%Inh,ULK1,3%
same,%Inh,ULK2,0%
same,%Inh,ULK3,6%
same,%Inh,VEGFR2,99.2%
O=C(NCCNc1ccnc(Nc2ccc(F)cc2)n1)Nc1ccccc1F [GSK1379880],%Inh,TSSK3,12%
same,%Inh,TTK,0%
same,%Inh,TXK,1%
same,%Inh,[1],24%
same,%Inh,[2],17%
same,%Inh,TYRO3,0%
same,%Inh,ULK1,19%
same,%Inh,ULK2,0%
same,%Inh,ULK3,28%
same,%Inh,VEGFR2,0%
COCCNC(=O)c1ccc(-c2cc(C(=O)NC3CC3)cc(F)c2C)cc1 [GW868318],%Inh,TSSK3,24%
same,%Inh,TTK,0%
same,%Inh,TXK,18%
same,%Inh,[1],9%
same,%Inh,[2],33%
same,%Inh,TYRO3,21%
same,%Inh,ULK1,46%
same,%Inh,ULK2,37%
same,%Inh,ULK3,47%
same,%Inh,VEGFR2,16%
COc1cc2c(cc1OCCN1CCN(C)CC1)ncc1c3ccc(C#N)cc3[nH]c21,%Inh,TSSK3,9%
same,%Inh,TTK,7%
same,%Inh,TXK,0%
same,%Inh,[1],0%
same,%Inh,[2],35%
same,%Inh,TYRO3,0%
same,%Inh,ULK1,92.4%
same,%Inh,ULK2,99.9%
same,%Inh,ULK3,66%
same,%Inh,VEGFR2,23%
CN1c2ccc(NCc3ccc(F)cc3)cc2-c2c(cnn2C)S1(=O)=O,%Inh,TSSK3,0%
same,%Inh,TTK,0%
same,%Inh,TXK,0%
same,%Inh,[1],0%
same,%Inh,[2],12%
same,%Inh,TYRO3,16%
same,%Inh,ULK1,0%
same,%Inh,ULK2,0%
same,%Inh,ULK3,0%
same,%Inh,VEGFR2,4%
Cc1ccc(C(=O)NCC(N)=O)cc1-n1c(C)cc(OCc2ccc(F)cc2F)c(Br)c1=O,%Inh,TSSK3,0%
same,%Inh,TTK,35%
same,%Inh,TXK,21%
same,%Inh,[1],0%
same,%Inh,[2],0%
same,%Inh,TYRO3,3%
same,%Inh,ULK1,0%
same,%Inh,ULK2,0%
same,%Inh,ULK3,2%
same,%Inh,VEGFR2,0%
O=c1cc(N2CCOCC2)nc2n(Cc3cccc(C(F)(F)F)c3)ccn12 [GSK2297543],%Inh,TSSK3,15%
same,%Inh,TTK,12%
same,%Inh,TXK,0%
same,%Inh,[1],0%
same,%Inh,[2],0%
same,%Inh,TYRO3,0%
same,%Inh,ULK1,0%
same,%Inh,ULK2,0%
same,%Inh,ULK3,9%
same,%Inh,VEGFR2,13%
[2H]C([2H])(c1cccc(C(F)(F)F)c1C)n1ccn2c(=O)nc(N3CCOCC3)cc12 [GSK2336394],%Inh,TSSK3,14%
same,%Inh,TTK,0%
same,%Inh,TXK,0%
same,%Inh,[1],71%
same,%Inh,[2],13%
same,%Inh,TYRO3,0%
same,%Inh,ULK1,0%
same,%Inh,ULK2,0%
same,%Inh,ULK3,8%
same,%Inh,VEGFR2,0%
Cc1ccc(NC(=O)c2ccnc(N3CCN(C)CC3)c2)cc1-c1ccc(C(=O)NCC2CC2)cc1 [GW775604],%Inh,TSSK3,0%
same,%Inh,TTK,0%
same,%Inh,TXK,0%
same,%Inh,[1],100%
same,%Inh,[2],0%
same,%Inh,TYRO3,0%
same,%Inh,ULK1,0%
same,%Inh,ULK2,100%
same,%Inh,ULK3,0%
same,%Inh,VEGFR2,0%
CN1c2ccc(CNc3ccc(F)cc3)cc2-c2c(cnn2C)S1(=O)=O,%Inh,TSSK3,0%
same,%Inh,TTK,0%
same,%Inh,TXK,0%
same,%Inh,[1],0%
same,%Inh,[2],0%
same,%Inh,TYRO3,0%
same,%Inh,ULK1,0%
same,%Inh,ULK2,0%
same,%Inh,ULK3,0%
same,%Inh,VEGFR2,0%
Cc1cccc(-c2nc(Nc3ccc4ncsc4c3)c3ccccc3n2)n1 [GW867588],%Inh,TSSK3,0%
same,%Inh,TTK,55%
same,%Inh,TXK,0%
same,%Inh,[1],0%
same,%Inh,[2],55%
same,%Inh,TYRO3,0%
same,%Inh,ULK1,4%
same,%Inh,ULK2,0%
same,%Inh,ULK3,2%
same,%Inh,VEGFR2,6%
COc1ccc(S(=O)(=O)NC2CCN(c3cc(C)nc(Nc4cccc(C#N)c4)n3)CC2)cc1.O=C(O)C(F)(F)F [GSK1653539],%Inh,TSSK3,0%
same,%Inh,TTK,0%
same,%Inh,TXK,0%
same,%Inh,[1],0%
same,%Inh,[2],6%
same,%Inh,TYRO3,0%
same,%Inh,ULK1,0%
same,%Inh,ULK2,0%
same,%Inh,ULK3,23%
same,%Inh,VEGFR2,0%
Cc1cccc(-c2nc(-c3ccc(S(C)(=O)=O)cc3)sc2-c2ccncc2)c1,%Inh,TSSK3,0%
same,%Inh,TTK,20%
same,%Inh,TXK,0%
same,%Inh,[1],2%
same,%Inh,[2],3%
same,%Inh,TYRO3,0%
same,%Inh,ULK1,0%
same,%Inh,ULK2,0%
same,%Inh,ULK3,0%
same,%Inh,VEGFR2,0%
NS(=O)(=O)c1cccc(-c2ccc3ncc(N4CCOCC4)nc3c2)c1 [GSK1535721],%Inh,TSSK3,6%
same,%Inh,TTK,6%
same,%Inh,TXK,0%
same,%Inh,[1],0%
same,%Inh,[2],31%
same,%Inh,TYRO3,0%
same,%Inh,ULK1,0%
same,%Inh,ULK2,0%
same,%Inh,ULK3,2%
same,%Inh,VEGFR2,10%
O=C1Cc2cc(Nc3nc(NCc4cccc(S(=O)(=O)C(F)(F)F)c4)ncc3C(F)(F)F)ccc2N1,%Inh,TSSK3,9%
same,%Inh,TTK,0%
same,%Inh,TXK,4%
same,%Inh,[1],25%
same,%Inh,[2],0%
same,%Inh,TYRO3,3%
same,%Inh,ULK1,3%
same,%Inh,ULK2,26%
same,%Inh,ULK3,12%
same,%Inh,VEGFR2,0%
CNc1ncnc2[nH]ncc12 [SKF-18355],%Inh,TSSK3,0%
same,%Inh,TTK,0%
same,%Inh,TXK,0%
same,%Inh,[1],15%
same,%Inh,[2],27%
same,%Inh,TYRO3,0%
same,%Inh,ULK1,11%
same,%Inh,ULK2,42%
same,%Inh,ULK3,14%
same,%Inh,VEGFR2,1%
CC(=O)Nc1ccc(COc2ccc(Nc3ccnc4cc(-c5ccccn5)ccc34)cc2)cc1.Cl [GW440148],%Inh,TSSK3,12%
same,%Inh,TTK,0%
same,%Inh,TXK,3%
same,%Inh,[1],20%
same,%Inh,[2],5%
same,%Inh,TYRO3,0%
same,%Inh,ULK1,0%
same,%Inh,ULK2,0%
same,%Inh,ULK3,3%
same,%Inh,VEGFR2,99.6%
